Among the data in PMC7819943, “Rice protein-binding microarrays: a tool to detect cis-acting elements near promoter regions in rice” are binding signal values, retold here.

In all, about 35,000 sequences were measured (“fluorescence intensity (a.u.)”: median about 10,000, highest 2% from about 52,000 on). Shown is part of a subset that was picked to be rich in the highest values.

For the assay, the target named is T1, OsWOX13 (Oryza sativa, UniProt Q5QMM3 1-267).
T1 sequence: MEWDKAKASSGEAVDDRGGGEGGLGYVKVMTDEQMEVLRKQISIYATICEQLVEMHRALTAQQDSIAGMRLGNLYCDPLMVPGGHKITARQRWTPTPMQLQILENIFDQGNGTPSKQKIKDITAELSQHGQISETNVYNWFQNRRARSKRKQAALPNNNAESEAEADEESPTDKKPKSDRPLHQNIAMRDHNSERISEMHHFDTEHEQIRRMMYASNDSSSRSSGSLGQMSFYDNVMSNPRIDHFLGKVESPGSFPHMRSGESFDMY
In words: protein-binding microarray (RPBM); PBS, 2% BSA, 51.3 ng/ul salmon testes DNA, 50 uM zinc acetate, 200 nM TF, 25 C, 1 h; high values mean tight binding. The conditions noted are these: protein: recombinant; tags: N-terminal polyhistidine and DsRed monomer fusion (pET32a); label: CyDye5-dUTP incorporated in the synthesized complementary strand; 3' TTTTT single-stranded linker to array surface; dsDNA, one strand shown. The method in brief: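 Binding signal is defined as the fluorescence intensity of each feature in arbitrary units, read on an Axon 4000B scanner. Transcription factors with N-terminal polyhistidine and DsRed fusions came from E. coli BL21-CodonPlus and were purified on Ni–NTA. They were incubated at 200 nM for 1 h at 25 °C on a custom Agilent array that had been made double-stranded with Cy5-dUTP, with 50 µM zinc acetate present, and the array was washed.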
As for “AATTGTCCCTGATTGACACCTCTTACTTGACCCTTCTTTCCGGAGTCACCTAGTGCAG”, the binding signal was 42600 fluorescence intensity (a.u.). For the sequence “CAATGACTGATTACTGTGTTGATAGAATTTCATATACATTCGGAGTCACCTAGTGCAG”, the binding signal is 34300 fluorescence intensity (a.u.).

With “TGTTAAATTATATCTAAGGAAACCGGTTTTGATTTCCTTCCGGAGTCACCTAGTGCAG”, the binding signal was 11100 fluorescence intensity (a.u.). As to “CCCTCCAATCAAATTAACCTCCATATCTCTAGCAATCTGCCGGAGTCACCTAGTGCAG”, the binding signal is 29800 fluorescence intensity (a.u.).

For the sequence “TTTGGAAATTATCTATGAATTTACCTAGTTTCATCGTCCACGGAGTCACCTAGTGCAG”, the binding signal was 4970 fluorescence intensity (a.u.). Consider “TTACACTGATTGATGCTCCACATGAACACCACATGCATTTCGGAGTCACCTAGTGCAG”, for which the binding signal is 32600 fluorescence intensity (a.u.). In the case of “TTGATTGGATAATTTTGTGGTTTGGGAAGAAATGGTGATGCGGAGTCACCTAGTGCAG”, the binding signal was 64000 fluorescence intensity (a.u.). With “TATAATTGATGTACATCGATGATTAATTCTCTAACAGATCCGGAGTCACCTAGTGCAG”, the binding signal is 62300 fluorescence intensity (a.u.). With “GACATTAATTAATTTAAATTAACGCTCACTGTTCATCGCCCGGAGTCACCTAGTGCAG”, the binding signal was 65500 fluorescence intensity (a.u.). Regarding “GGAGGGAGTAGAATAATGATTGATTTAAGTTAATACTAGCCGGAGTCACCTAGTGCAG”, the binding signal was 23500 fluorescence intensity (a.u.). In the case of “TTATTTAATTTAGAAAATTGGAGTTACCAGTTGTTCAGTTCGGAGTCACCTAGTGCAG”, the binding signal is 19500 fluorescence intensity (a.u.).

Regarding “TGTCACAAATCTAATGGTATAATTAGTTCATAGTTCGGATCGGAGTCACCTAGTGCAG”, the binding signal was 8340 fluorescence intensity (a.u.). Under “TGGTATATTAATTATTTCCTTTCCTTCCTTTCCCTTCCGACGGAGTCACCTAGTGCAG” stands 5690 fluorescence intensity (a.u.); under “AGCTGATCTATCCAAATTGGTGAAACTAATTGTAAATTCTCGGAGTCACCTAGTGCAG”, 11000 fluorescence intensity (a.u.). As to “CATGGTCAATCTACTCGTTAACGTACATTCACGGTTATTTCGGAGTCACCTAGTGCAG”, the binding signal is 9160 fluorescence intensity (a.u.). Consider “AGTCATCAAAATTACGCATGTAATTAGTATATATAATTATCGGAGTCACCTAGTGCAG”, for which the binding signal was 9910 fluorescence intensity (a.u.).

In the case of “TTTAACACAAATGAGAACTTGATCGATTCCTCGTATTGTTCGGAGTCACCTAGTGCAG”, the binding signal is 3850 fluorescence intensity (a.u.).

In the case of “CTCCACTAATCCTACCAATTAACGAGTCGTACTCAATAATCGGAGTCACCTAGTGCAG”, the binding signal was 7550 fluorescence intensity (a.u.). Take “TGTTGGTGCTGTGATTAATTGGTAATCTGCTTTTACAAGCCGGAGTCACCTAGTGCAG”: the binding signal is 19800 fluorescence intensity (a.u.). “ATTATTGACAAAAGCATCTCGATATCTTATGGATTAATATCGGAGTCACCTAGTGCAG”: the binding signal is 4720 fluorescence intensity (a.u.). As to “GATAACGTGGCCAAATTATATCAGACGTTCATGTTTAGATCGGAGTCACCTAGTGCAG”, the binding signal is 5800 fluorescence intensity (a.u.). For the sequence “ACCAATATATATATACTAATTAAATTTGTGGAACTTGGATCGGAGTCACCTAGTGCAG”, the binding signal was 4420 fluorescence intensity (a.u.).

For the sequence “TAATATTTAATTTCTATCAACATCTGACTACTTAATATTGCGGAGTCACCTAGTGCAG”, the binding signal was 7790 fluorescence intensity (a.u.). For “CCGGGTGATTGGCATGAATCTGAATGGCTGAATCCTGATGCGGAGTCACCTAGTGCAG”, the binding signal was 53400 fluorescence intensity (a.u.).

Turning to “TGAAATAATTAATTAAATTATCATTAAGCCCCAAACCGAGCGGAGTCACCTAGTGCAG”, the binding signal was 57300 fluorescence intensity (a.u.). Under “TGCCCTTACCTGTGGTTTCTCCCGCGGCGGCGGGGTGGAGCGGAGTCACCTAGTGCAG” stands 65500 fluorescence intensity (a.u.).

With “ATGATTGAATGAATGAAACCCTAGTTTGTTTTGATTTGTACGGAGTCACCTAGTGCAG”, the binding signal was 54400 fluorescence intensity (a.u.). Under “GTTTAATGATAAATCTAGTAATATTAATTTTACATGATTGCGGAGTCACCTAGTGCAG” stands 25600 fluorescence intensity (a.u.); under “ATGATTTTGTTTTGTTTTGCGAATAATTTTGGCGCCTCAACGGAGTCACCTAGTGCAG”, 6150 fluorescence intensity (a.u.); under “AATTTACGATTGATTATTCATTCAGTGAGGCGCATGCGGTCGGAGTCACCTAGTGCAG”, 32700 fluorescence intensity (a.u.). Under “ACTACTAAGTTAATTGCATTTTACTTCTCTCTCAATCTCGCGGAGTCACCTAGTGCAG” stands 10000 fluorescence intensity (a.u.); under “AGTTTAATGGTGATAATATGATTTCAAAATCTGACAACCGCGGAGTCACCTAGTGCAG”, 12500 fluorescence intensity (a.u.). In the case of “GTAGCAATCAAATATGGGCCGGTCAATTGTTCGCGGTAGACGGAGTCACCTAGTGCAG”, the binding signal was 4130 fluorescence intensity (a.u.). Under “TTTATAATTAGTATCAAAACATCCGATATGATAGTTACTTCGGAGTCACCTAGTGCAG” stands 17100 fluorescence intensity (a.u.); under “AGTTTGGATTTTGGTTGAAATTGAAGATAATGTGACTGAACGGAGTCACCTAGTGCAG”, 3240 fluorescence intensity (a.u.); under “AAACCTATGACAATCAACCTTTTGACTGTCATACTAGCTCCGGAGTCACCTAGTGCAG”, 9360 fluorescence intensity (a.u.). Under “AGTGATTAGTAGCAGCAGAAAGAGTGGAAGATTTAGAGGACGGAGTCACCTAGTGCAG” stands 17800 fluorescence intensity (a.u.). In the case of “TTGCAATTGCCAATTTCTTTATTATATTGTTGGTTTAACTCGGAGTCACCTAGTGCAG”, the binding signal is 16700 fluorescence intensity (a.u.).

As to “CAGGTAATGGATTGATTGCAGGGTTGGGATTTGACCAGGTCGGAGTCACCTAGTGCAG”, the binding signal was 51800 fluorescence intensity (a.u.). Consider “GTGGCATTTAGGTAATTAATTTAGTTTTATTTGTTACCTGCGGAGTCACCTAGTGCAG”, for which the binding signal was 10200 fluorescence intensity (a.u.). On to “CTTTATTGATAGGATAAAATTGTTACATCGTTTACCAGATCGGAGTCACCTAGTGCAG”, for which the binding signal was 52600 fluorescence intensity (a.u.). Consider “GGATAAAATTTAAATTGTACCAGTTTACGACGAATTACATCGGAGTCACCTAGTGCAG”, for which the binding signal was 8600 fluorescence intensity (a.u.). Regarding “TTCATATAATTTATAAGGGACATAATGTAATCACCCTATACGGAGTCACCTAGTGCAG”, the binding signal was 10300 fluorescence intensity (a.u.). Take “TATCTCTAATTTAGTTAATTTAACTTGTTGATCGATCGCTCGGAGTCACCTAGTGCAG”: the binding signal is 21700 fluorescence intensity (a.u.).
